From PubChem
Sm TGR inh = blocks Schistosoma mansoni thioredoxin glutathione reductase; purified TGR, DTNB reduction, TNB absorbance 405 nm; Potency, µM (doses to about 114 µM), most hits filed as inhibitors; 360,000 compounds, 3% hits; further: nearly all actives have a fitted effect of over 60% in size
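First, TGR (20 nM dispensed) and NADPH were mixed with compound. Second, a 15 min room-temperature incubation followed. Third, further NADPH and then DTNB were added to start the reaction. Finally, TNB absorbance was monitored kinetically.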
FMDV inh = foot and mouth disease virus antiviral activity. AID 1159524. FMDV antiviral cell-based qHTS. 410,000 compounds, 1.2% hits. Potency, µM (top dose mostly 57.9 µM), hits mostly inhibitors; calls by dose curve; tested in HEK293T cells; further: read-out not given here; nearly all actives have a fitted effect of over 45% in size
Vaccinia mCherry = inhibitors of vaccinia virus infection (mCherry reporter signal) | Vaccinia virus mCherry reporter infection, fluorescence | AID 720579 | 310,000 compounds, 0.63% hits | Potency, µM (series often up to 36.5 µM), hits mostly inhibitors; calls by dose curve; tested in A549 cells; further: nearly all actives have a fitted effect of over 35% in size
HCV inh = blocks hepatitis C virus | Huh7.5.1 HCVcc-Cre infection, luciferase reporter, 44 h | Potency, µM (top dose mostly 41.8 µM), actives largely listed as inhibitors | 340,000 compounds, 3.4% hits
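Seed cells (1,000/well) for 4 h; treat with compound and infect with HCVcc-Cre, moi about 0.5. Incubate 44 h, then detect luciferase activity.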
VACV Venus inh = inhibitors of vaccinia virus (Venus reporter); Potency, µM (titrated, usually from 36.5 µM), hits mostly inhibitors; 330,000 compounds, 0.46% hits; Vaccinia virus Venus reporter expression, fluorescence; calls by dose curve; tested in A549 cells; further: nearly all actives have a fitted effect of over 30% in size
HCMV antiviral = blocks human cytomegalovirus replication. HFF cells, HCMV-luciferase reporter, 72 h; active compounds read low. activity change, negative = inhibition, % at 57.5 µM. 410,000 compounds, 4.5% hits. AID 1259415; in the data active means activity change below about -60%; inconclusive means no clear call, values can overlap the other calls; inactive means above about -39%
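Cell-based, HFFs, 1000 cells/well, 16 h 37C; cpds in DMSO + HCMV-luc, MOI 1 PFU/cell; 72 h 37C; OneGlo luminescence after 5 min RT; norm. to buffer vs Salinomycin 10uM.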
A number is an active result; i = inactive; ? = inconclusive; nt = not tested or not shown; [ ] = remark or other dose. Hits are enriched below; roughly 9.3% of the tested compounds scored in any of these assays. Unless noted, the call rests on the fitted dose curve; in most records, active means well fitted curve in the direction sought with a large enough effect; inconclusive means small, poorly fitted or top-dose-only effect, or another doubt; inactive means no such curve, though single readings can be large; an effect the other way counts as inactive or inconclusive.

SMILES	Sm TGR inh	FMDV inh	Vaccinia mCherry	HCV inh	VACV Venus inh	HCMV antiviral
C/C(CC(=O)NCc1ccco1)=N\NC(=O)Cc1ccc(Cl)cc1	i	i	i	i	i	i
CN(C)c1ccc(-c2nn3c(-c4ccccc4Cl)nnc3s2)cc1	i	i	i	?	i	-74
CCCCC1(Cc2cccc([N+](=O)[O-])c2)C(=O)N(c2ccccc2)N(c2ccccc2)C1=O	i	?	i	6.3µM	i	-64
COCCN(C(=O)CSc1nnc(-c2ccc(C)c(C)c2)o1)c1c(N)n(CC(C)C)c(=O)[nH]c1=O	i	i	?	i	?	i
COc1ccc(NC(=O)N(Cc2ccc(C)cc2)Cc2cccnc2)c(OC)c1	i	?	i	?	i	i
COc1ccc(O)c(/C=N/NC(=O)c2ccc(N3CCCC3=O)cc2)c1	i	i	2.8µM	11µM	?	?
O=C(CCn1c(SCC(=O)NCc2ccco2)nc2ccccc2c1=O)NCCc1ccccc1	?	i	i	i	i	i
c1csc(CNc2nc(-c3cccs3)nc3ccccc23)c1	i	i	i	?	i	-61
C=CC[n+]1ccc(/C=C2\C=Cc3cc(C)ccc3N2CC)c2ccccc21	i	35.5µM	nt	2.51µM	nt	nt
Cc1cccc(S(=O)(=O)c2c(N)n(Cc3ccco3)c3nc4ccccc4nc23)c1	18µM	i	?	i	i	nt
CCOc1ccc(-n2c(SCC(=O)N3CCc4ccccc43)nnc2-c2c[nH]c3ccccc23)cc1	i	i	i	i[8.37 µM]	i	i
CCOC(=O)c1cnc2ccc(C)cc2c1NCCc1ccc(OC)c(OC)c1	i	i	i	nt	i	i
Cc1nnc2sc(SCC(=O)Nc3ccc(Br)cc3)nn2c1=O	i	i	i	i	i	i
O=C(NCc1ccco1)c1cc(-c2ccccc2)c(N2CCOCC2)s1	i	i	?	8.91µM	i	i
c1ccc(C[C@H]2CNCCN2CC2(c3ccccc3)CC2)cc1	44.7µM	i	?	?	i	i
O=C(CSc1c2c(nc3cc(Cl)ccc13)CCCC2)NCc1ccco1	89µM	?	i	11µM	i	i
CCOc1ccc(C(=O)C2CCN(C(=O)c3ccccc3C(=O)O)CC2)cc1	i	i	nt	i	nt	i
Cc1nn2c(=O)cc(COC(=O)c3cccc(NC(=O)COc4ccccc4C)c3)nc2s1	i	2.8µM	i	nt	i	?
[O-]C(=C(C(=S)Nc1cccc2ccccc12)[n+]1cccc(CO)c1)c1ccc(Cl)s1	nt	i	i	7.9µM	i	i
Cn1cccc1-c1cc(C(=O)N/N=C/c2ccc(Cl)cc2)[nH]n1	i	i	i	?	i	i
CN(CCc1cn[nH]c1)C(=O)CC1C(=O)NCCN1Cc1ccccc1C(F)(F)F (configuration not stated)	35µM	i	nt	i	nt	?
COc1cc(-c2cc(C(=O)Nc3c(Cl)cc(Cl)cc3Cl)c3ccccc3n2)cc(OC)c1OC	i	?	i	10µM	i	i
O=c1[nH]c(C2CCN(S(=O)(=O)c3ccc4c(c3)OCCO4)CC2)nc2c1nnn2Cc1c(F)cccc1Cl	i	i	?	i	i	-75
Cc1nn(-c2ccccc2)c(C)c1C(=O)N1CCN(S(=O)(=O)c2ccccc2)CC1	i	i	nt	i	nt	i
CCOC(=O)c1sc2nc(C)[nH]c(=S)c2c1C	i	i	i	i	i	?
SMILES	Sm TGR inh	FMDV inh	Vaccinia mCherry	HCV inh	VACV Venus inh	HCMV antiviral
O=C(NC1CCSc2ccccc21)c1ccc(F)c(S(=O)(=O)N2CCOCC2)c1 (configuration not stated)	40µM	i	i	nt	i	i
Cc1cccc2cc3c(nc12)SC(=NCC1CCCO1)N(Cc1ccco1)C3 (configuration not stated)	?	?	i	?	i	nt
CN(C(=O)c1ccc(N2CCOCC2)c([N+](=O)[O-])c1)C1CCCCC1	i	i	i	i	i	i
Cc1ccc(C2C=C(c3ccc(Cl)cc3)Nc3nc(NS(=O)(=O)c4ccccc4)nn32)cc1 (configuration not stated)	32µM	i	i[7.34 µM]	nt	i[7.34 µM]	i
COc1ncccc1C(=O)N1CCCC(N2CCN(c3ccc(F)cc3)CC2)C1 (configuration not stated)	nt	i	i	i	i	?
CCc1ccc2nc(N3CCC(C(=O)NCCC(C)C)CC3)sc2c1	i	i	i	nt	i	i
